PubChem BioAssay (NCI)
This is part of a sample that, as a whole, favours compounds with a hit. Of some 83,000 tested, about 20% had one in any assay.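 Treatment: one concentration, 48 hours, 96-well format. Scoring: percent growth, with anything below 10 considered active.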 Unmarked numbers belong to inactive results. Active and inactive are the calls of the source.

Key:
Assay in all cases: NCI-60 one-dose screen, 48 h (100 = growth as untreated, 0 = no growth, -100 = all killed)
Conditions in all cases: 10 µM unless noted
SK-MEL-2 melanoma = system: SK-MEL-2 melanoma
EKVX NSCLC = system: EKVX NSCLC
SN12C renal = system: SN12C renal
UO-31 renal = system: UO-31 renal
TK-10 renal = system: TK-10 renal
ACHN renal = system: ACHN renal
CAKI-1 renal = system: CAKI-1 renal
A498 renal = system: A498 renal
CCRF-CEM leukemia = system: CCRF-CEM leukemia
MOLT-4 leukemia = system: MOLT-4 leukemia
SR leukemia = system: SR leukemia
RPMI-8226 leukemia = system: RPMI-8226 leukemia
OVCAR-8 ovarian = system: OVCAR-8 ovarian
OVCAR-5 ovarian = system: OVCAR-5 ovarian
OVCAR-4 ovarian = system: OVCAR-4 ovarian
SK-OV-3 ovarian = system: SK-OV-3 ovarian
IGROV1 ovarian = system: IGROV1 ovarian
OVCAR-3 ovarian = system: OVCAR-3 ovarian
HS 578T breast = system: HS 578T breast
NCI/ADR-RES ovarian = system: NCI/ADR-RES ovarian

Compound	growth (SK-MEL-2 melanoma)	growth (EKVX NSCLC)	growth (SN12C renal)	growth (UO-31 renal)	growth (TK-10 renal)	growth (ACHN renal)	growth (CAKI-1 renal)	growth (A498 renal)	growth (CCRF-CEM leukemia)	growth (MOLT-4 leukemia)	growth (SR leukemia)	growth (RPMI-8226 leukemia)	growth (OVCAR-8 ovarian)	growth (OVCAR-5 ovarian)	growth (OVCAR-4 ovarian)	growth (SK-OV-3 ovarian)	growth (IGROV1 ovarian)	growth (OVCAR-3 ovarian)	growth (HS 578T breast)	growth (NCI/ADR-RES ovarian)
Cc1ccc(-c2nc(/C=C3/C(=O)Nc4ccc(F)cc43)c3ccccn23)cc1	31.9%	87.2%	88.2%	70.2%	89.2%	-3.57% (active)	60.5%	97.7%	77.4%	77.7%	58%	89.7%	69.6%	69.2%	63.4%	98%	55%	110%	99.2%	–
CN(C)CCCC1(c2ccc(F)cc2)OCc2cc(-c3ccc4cc[nH]c4c3)ccc21 (stereo not drawn)	87.6%	61.6%	58.6%	30.2%	92.9%	36.2%	30.4%	81.5%	33.2%	-8.83% (active)	-2.82% (active)	36.7%	57.9%	84.4%	44.4%	90.2%	23%	45.6%	54.6%	56.8%
CCO/C=N/C1=C(C#N)C(c2ccc(F)cc2)c2sc3c(F)cccc3c2O1 (stereo not drawn)	2.27% (active)	66.5%	49.7%	54.2%	64.4%	54%	25.2%	40.8%	22.9%	51.5%	31.8%	41.9%	51.5%	83.4%	67.8%	46.9%	50.3%	8.43% (active)	24.4%	25.6%
COc1ccc(/C=C/c2ccc3ccccc3n2)c(OC)c1	48.3%	79.3%	80.1%	65.4%	111%	87%	73.6%	59.5%	49%	58.3%	29.4%	74.7%	92.5%	86.5%	95.9%	88.6%	59.9%	74%	85.5%	49.7%
O=c1c2c3c(sc2n2c(-c4cc(-c5ccccc5)no4)nnc2n1Cc1ccccc1)CCCC3	119%	80%	90.8%	-41.9% (active)	120%	95.4%	-67.8% (active)	82.2%	34.8%	55%	55.7%	53.5%	40.9%	82.8%	87.6%	124%	-11.9% (active)	78.7%	101%	–
COC1=C(C)C(=O)N2[C@@H]1[C@H](c1ccccc1)OC21C=CC(=O)C=C1	11.1%	70.3%	0.448% (active)	-42.9% (active)	20.8%	-29.3% (active)	-59.6% (active)	92.7%	-19.7% (active)	-4.79% (active)	2.4% (active)	-20.7% (active)	19.4%	-56.1% (active)	33.4%	112%	-20.7% (active)	-4.05% (active)	32.6%	–
Cc1ccc(S(=O)(=O)N2CCC(=O)c3ccccc32)cc1	56.9%	102%	81.2%	71.1%	89.1%	90.7%	91.9%	83.2%	66.3%	64.1%	39.1%	106%	103%	91%	99.3%	62.2%	85.2%	63.4%	71.7%	–
Oc1c(CN2CCC(N3CCCCC3)CC2)cc(Cc2cc(CN3CCC(N4CCCCC4)CC3)c(O)c3ncccc23)c2cccnc12	41.4%	26%	34.2%	12.4%	33.5%	13.8%	25.5%	77.7%	6.54% (active)	6.56% (active)	12.1%	25.4%	30.1%	42.1%	20.7%	20.5%	22.9%	11.1%	52.8%	–
COc1ccc(-c2nn(-c3ccccc3)cc2/C=C/C(=O)NNC(=O)Nc2ccc(C)cc2)cc1	102%	97.2%	97%	84.2%	99%	102%	91.5%	109%	47.4%	43%	64%	93.3%	98.1%	103%	101%	92.8%	93%	107%	–	–
Cc1nc2sc(C(=O)Nc3cccc(Br)c3C)c(N)c2cc1C(O)c1ccccc1 (stereo not drawn)	29.7%	39.7%	8.12% (active)	30.9%	44.7%	21.9%	20.4%	-12.8% (active)	17.2%	12%	7.47% (active)	2.82% (active)	12.2%	32.3%	47.1%	11.4%	15.5%	-2.75% (active)	12.3%	4.66% (active)
O=S1(=O)C=C(c2ccccc2)C(c2ccccc2)=C1	52.1%	90.1%	12.8%	-6.37% (active)	-37.1% (active)	-47.4% (active)	-15.6% (active)	79.5%	2.77% (active)	1.8% (active)	-3.82% (active)	4.61% (active)	6.07% (active)	85.1%	27.6%	88.8%	11.7%	-86% (active)	–	–
O=C(CN1CCCCCC1)Nc1nc2ccc(NCc3ccc(Cl)cc3)cc2s1	109%	96.4%	95.5%	88.6%	110%	88.7%	86.1%	110%	93%	92.4%	97.2%	79.3%	95.3%	98.6%	96.3%	107%	98.4%	104%	98%	106%
COc1cc(-c2nc3c(ncc4ccc(=O)n(-c5ccccc5)c43)s2)cc(OC)c1OC	88.4%	53.3%	73.9%	24.9%	54%	79%	67.4%	6.71% (active)	74.1%	69.5%	74.5%	52.9%	88.3%	73.5%	72.8%	80%	53.5%	79.7%	52.6%	–
Cc1ccc(/C=C(\C#N)n2nnc3cc(F)c(F)cc32)cc1	14.8%	30.9%	2.07% (active)	13.2%	22.4%	22.5%	32.6%	13%	5.57% (active)	-2.32% (active)	7.33% (active)	4.53% (active)	6.79% (active)	-4.62% (active)	46%	53.6%	2.76% (active)	7.86% (active)	36.1%	12.9%
C=C(C)[C@@H]1CC[C@]2(C(N)=O)CC[C@]3(C)[C@H](CC[C@@H]4[C@@]5(C)CC[C@H](OCCC#N)C(C)(C)[C@@H]5CC[C@]43C)[C@@H]12	92.5%	90.4%	78.5%	75.8%	117%	74.1%	64.5%	116%	78.9%	70%	72.7%	73.2%	86.9%	76.3%	93.2%	79.5%	90%	110%	88.3%	89%
N#Cc1c(-c2ccccc2)nc(SCc2nnc(-c3ccc(Cl)cc3)o2)[nH]c1=O	80.4%	95.5%	97.6%	74.6%	90.6%	109%	93.6%	107%	85.5%	79.9%	105%	95.6%	93.6%	114%	106%	55.4%	103%	103%	–	–
